According to PubChem BioAssay (NCATS):
Inconclusive results are not listed. Active and inactive are the calls of the source. The call rests on the fitted dose curve; in most records, active means well fitted inhibition curve with a large enough effect; inconclusive means small, poorly fitted or top-dose-only effect; inactive means flat fitted curve, though single readings scatter.

What was measured:
Test in all cases: qHTS profiling for inhibitors of Plasmodium falciparum proliferation (AID 504749); further: nearly all actives have a fitted effect of over 60% in size
Details in all cases: P. falciparum in erythrocytes, SYBR Green DNA, 72 h
[1] = system: CP250
Method in brief: (§1)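 Readout was DNA-dye fluorescence from lysed cultures, ex 485/em 535 nm. Parasitized red cells had grown 72 h with compound; data scaled between 0.29 uM artemisinin and DMSO wells and corrected using vehicle-only plates.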

[2] = system: CP252
Method in brief: as §1

[3] = system: CP256
Method in brief: as §1

[4] = system: CP260
Method in brief: as §1

[5] = system: CP262
Method in brief: as §1

[6] = system: CP265
Method in brief: as §1

[7] = system: CP266
Method in brief: as §1

[8] = system: CP268
Method in brief: as §1

[9] = system: CP269
Method in brief: as §1

[10] = system: CP286
Method in brief: as §1

Measured: Potency
Potency means the concentration at half of the fitted maximal effect.

CC[C@]1(O)CC2CN(CCc3c([nH]c4ccccc34)[C@@](C(=O)OC)(c3cc4c(cc3OC)N(C)[C@H]3[C@@](O)(C(=O)OC)[C@H](OC(C)=O)[C@]5(CC)C=CCN6CC[C@]43[C@@H]65)C2)C1 (stereo partly drawn)
active: [1] 3550 nM | [2] 3550 nM | [3] 2510 nM | [4] 158 nM | [5] 1070 nM | [6] 3980 nM | [7] 3790 nM | [8] 6750 nM | [9] 1900 nM | [10] 158 nM

CC(=O)O[C@H]1C(=O)[C@@]2(C)[C@H]([C@H](OC(=O)c3ccccc3)[C@]3(O)C[C@H](OC(=O)[C@H](O)[C@@H](NC(=O)c4ccccc4)c4ccccc4)C(C)=C1C3(C)C)[C@]1(OC(C)=O)CO[C@@H]1C[C@@H]2O
active: [1] 708 nM | [2] 178 nM | [3] 282 nM | [4] 355 nM | [5] 953 nM | [6] 891 nM | [9] 536 nM | [10] 178 nM
